Experimental findings from PubChem BioAssay AID588855 (National Center for Advancing Translational Sciences (NCATS), 2011) are described below.

Screen size: about 410,000 compounds; about 5,000 (1.2%) were called active. About 13% were inconclusive and are not listed. The full list was thinned out, with actives kept by preference. Values without a mark were called inactive. The call rests on the fitted dose curve; in most records, active means well fitted inhibition curve with a large enough effect; inconclusive means small, poorly fitted or top-dose-only effect; inactive means no such curve, though single readings can be large or run the other way.
On the % scale 0 is the no-effect control and ±100 the full control effect; potency means the concentration at half of the fitted maximal effect.

The test is described as follows: qHTS for Inhibitors of TGF-b. Further: nearly all actives have a fitted effect of over 65% in size. The note with it: HepG2 CAGA-GFP TGF-b/SMAD3 reporter, GFP fluorescence, 18 h, TGF-beta stimulated, 500 pg/mL final; series mostly up to 46.1 µM; activity, negative = inhibition: at the top concentration. An outline of the steps: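 Inhibition was scored as loss of TGF-beta-induced (500 pg/mL final, 18 hours, 37 degrees C) GFP in HEPG2 cells carrying a CAGA-GFP reporter, in DMEM with 1% FBS. Well GFP was summed per cell; Activity was normalised to unstimulated and stimulated DMSO wells, then concentration-response fitting.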
Background: Quantitative high-throughput screening tests each substance at several concentrations.
Take `CN(CCC#N)c1ccc(C=O)cc1`: the “activity, negative = inhibition” value was -3.73%.
The same measure, in the same setting: as for `CC1=Nc2cc(C(=O)NCc3ccc(C)cc3)ccc2Sc2ccc(Cl)cc21`, the figure is -12.7%; as for `COc1ccc(-c2nc3sc(CCNC(=O)C(C)(C)C)c(C)n3n2)cc1`, -12.3%; as for `Cc1cccc(CSc2nc3ccncc3n2Cc2ccc(C(=O)O)cc2)c1`, 12.2%.
Turning to `COc1ccc(NC(=O)CSc2nc3ncccc3[nH]2)c(OC)c1`, the “activity, negative = inhibition” value was 11.2%.
Regarding `Cc1cccc(N2C(=O)N3[C@H](c4ccc(F)cc4)[C@@H]4C(=O)N(C5CCCCC5)C(=O)[C@@H]4[C@]3(Cc3ccccc3)C2=O)c1`, the “activity, negative = inhibition” value is 17.6%.
Still for that read-out and setting: as for `COc1ccc(-c2cc(NC=O)c3ncc(-c4ccccc4)n3c2)cc1OC`, the figure is -7.58%; as for `COC(=O)c1c(NC(=O)CCCOc2ccccc2)sc2c1CCC(C)C2` (configuration not stated), 14.7%; as for `Cc1ccccc1S(=O)(=O)NC(=O)C1(C)CCN1C(=O)Cc1ccc(Cl)cc1Cl` (configuration not stated), 1.16%.
On the same count and under the same terms, as for `COc1ccc(NC(=O)N(C)C[C@H]2Oc3ccc(NC(=O)C4CC4)cc3C(=O)N([C@H](C)CO)C[C@@H]2C)cc1`, the figure is -0.985%; as for `NC(=O)CSc1oc(-c2cccs2)nc1S(=O)(=O)c1ccccc1`, 4.8%; as for `Cc1onc(-c2c(F)cccc2Cl)c1C(=O)N(C)CC(=O)Nc1cccc(F)c1`, -2.61%.
As for `O=C(Nc1ccc(Br)cc1)c1ccc(Br)c(S(=O)(=O)NCc2ccccc2)c1`, the Potency was 12.6 µM (active).
Regarding `CCCN(CCC)CCNC(=O)c1cc2c(C)nc3ccccc3c2o1`, the “activity, negative = inhibition” value was -30.9%.
Take `COc1ccc(CNC(=O)c2cc3c(s2)-c2ccccc2OC3)cc1`: the “activity, negative = inhibition” value was 3.78%.
The same measure, in the same setting: as for `COc1ccccc1OCCNC(=O)c1cc([N+](=O)[O-])cc([N+](=O)[O-])c1`, the figure is 4.16%; as for `CN(C)Cc1cn(-c2ccccc2)nc1-c1ccccc1`, -2.77%; as for `O=C1[C@H]2[C@@H](c3ccc(Cl)cc3)N3C(=O)N(c4cccc(F)c4)C(=O)[C@@]3(Cc3ccccc3)[C@H]2C(=O)N1C1CCCCC1`, -18.1%.
With `COc1cccc(CNc2nccn(-c3ccc(OC)c(OC)c3)c2=O)c1`, the “activity, negative = inhibition” value is 1.79%.
Take `CN1CCN(CCCCOc2cccc3ccccc23)CC1`: the “activity, negative = inhibition” value is -3.76%.
`Cc1cc([N+](=O)[O-])ccc1NCc1cccc([N+](=O)[O-])c1`: the Potency is 10 µM (active).
In the case of `O=C(NCCc1ccc(Cl)cc1)c1ccc2nc(CCc3ccccc3)oc2c1`, the “activity, negative = inhibition” value is 9.09%.
The same measure, in the same setting: as for `CCOC(=O)Nc1ccc2c(c1)N(C(=O)CN1CCN3CCCC3C1)c1ccccc1CC2` (configuration not stated), the figure is -0.581%; as for `Brc1ccc(C2=CC(c3ccco3)n3ncnc3N2)cc1` (configuration not stated), 64.9%; as for `CCc1ccc(S(=O)(=O)Nc2cc3c(C(=O)OCc4ccccc4)c(C)oc3c3ccccc23)cc1`, -10.1%.
Consider `Cc1cccc(NC(=O)c2ccc([N+](=O)[O-])o2)c1`, for which the Potency is 11.2 µM (active).
As to `COc1ccc(-c2csc(NC3OC(=O)c4ccccc43)n2)cc1` (configuration not stated), the Potency is 10 µM (active).
As to `O=C(Nc1ccccc1Cl)/C(Cl)=C(\Cl)S(=O)c1ccccc1` (configuration not stated), the Potency is 2.24 µM (active).
Still for that read-out and setting: as for `COc1ccc(C(=O)NCC(=O)N/N=C/c2ccc([N+](=O)[O-])s2)cc1OC`, the figure is 11.2 µM (active).
Take `COc1ccc(CNC(=O)Cn2nnc(-c3ccccc3F)n2)cc1`: the “activity, negative = inhibition” value is -2.89%.
Still for that read-out and setting: as for `CCOc1ccc(NC(=O)CN(Cc2ccccc2)S(=O)(=O)c2ccc(Cl)cc2)cc1`, the figure is -14.5%; as for `CCOC(=O)Cn1c(=O)n(C2CCCCC2)c2nc(-c3cccc(OC)c3)nc(C(N)=O)c21`, 1.49%.
For `Cc1ccc(C(=O)Nc2ccccc2F)cc1S(=O)(=O)N1CCOCC1`, the “activity, negative = inhibition” value is 10.2%.
Take `COc1ccc(-n2c(SC)nc3sc4c(c3c2=O)CCN(C(C)=O)C4)cc1`: the “activity, negative = inhibition” value was -23.2%.
For `CCCCN1C(=O)C(C)=C(C)C1OCCc1ccc(OC)c(OC)c1` (configuration not stated), the “activity, negative = inhibition” value is -21.6%.
For `CCOC(=O)c1c(C)oc2ccc(N(C(=O)c3ccncc3)S(=O)(=O)c3ccc(CC)cc3)cc12`, the Potency is 12.6 µM (active).
Regarding `Cc1ccc(S(=O)(=O)c2nc(-c3cccs3)oc2NCc2cccnc2)cc1`, the “activity, negative = inhibition” value was -15.5%.
Same read-out and setting: as for `CC(=O)Nc1ccc(C=Cc2ccc([N+](=O)[O-])cc2)cc1`, the figure is -0.331%.
Still for that read-out and setting: as for `Cc1ccc(CSc2nc3cccnc3n2Cc2ccc(C(=O)NC3CC3)cc2)cc1`, the figure is -1.14%; as for `COc1ccc(C(=O)COC(=O)c2ccc([N+](=O)[O-])s2)cc1OC`, -5.53%; as for `Cc1ccc(C(=O)Nc2ccc(OCc3cc(=O)n4c5c(sc4n3)CCCC5)cc2)cc1`, 3.16%.
For the compound `CCOc1ccc2nc(N(CCCN(C)C)C(=O)c3ccc(C(=O)c4ccccc4)cc3)sc2c1`, the Potency was 22.4 µM (active).
The same measure, in the same setting: as for `CC(Nc1nc(C(F)(F)F)nc2ccccc12)c1cccs1` (configuration not stated), the figure is 17.8 µM (active).
On to `Oc1c(CN2CCN(c3ccc(F)cc3)CC2)cc(Cl)c2cccnc12`, for which the Potency is 7.08 µM (active).
As for `Cc1nc2ccccn2c(=O)c1NC(=O)c1c(F)cccc1F`, the “activity, negative = inhibition” value was -43.5%.
Still for that read-out and setting: as for `O=C(c1ccc(S(=O)(=O)N2CCCC2)cc1)N1CCN(c2ccccc2F)CC1`, the figure is -7.28%; as for `CCOC(=O)c1cnc2c(C)cc(Cl)cc2c1NCCc1ccc(OC)c(OC)c1`, 15.4%.
With `O=c1[nH]c2cc(Br)ccc2n2cccc12`, the “activity, negative = inhibition” value was 3.58%.
In the case of `O=C(Nc1cccc2cccnc12)c1cccc2c(Br)cccc12`, the “activity, negative = inhibition” value is -11.1%.
The same measure, in the same setting: as for `COc1ccc(-c2cnc(SCCNC(=O)c3ccc4c(c3)OCO4)[nH]2)cc1`, the figure is -2.86%.
Same read-out and setting: as for `CCOc1cccc2sc(N3CCN(C(=O)C4CC4)CC3)nc12`, the figure is 0.888%; as for `Oc1c(C(c2ccccc2Cl)N2CCOCC2)sc2nc(-c3ccco3)nn12` (configuration not stated), -0.624%; as for `Cc1ccc(NC(=O)C(Cc2ccccc2)NS(=O)(=O)c2ccc3c(c2)oc(=O)n3C)cc1C` (configuration not stated), -20%.
For the compound `COc1ccc(C2C(=O)N(C3CCCCC3)CC(=O)N2Cc2ccccc2Cl)cc1OC` (configuration not stated), the “activity, negative = inhibition” value was 0.844%.
Turning to `O=C1COc2ccc(-c3csc(-c4ccc(Cl)cc4)n3)cc2N1`, the “activity, negative = inhibition” value was 4.59%.
Consider `COc1ccc(-c2nc(C)c(CCNC(=O)c3ccc(C(F)(F)F)cc3)s2)cc1OC`, for which the “activity, negative = inhibition” value is 11.9%.
For the compound `COc1ccc(-c2nc3c4ccccc4n(CC(=O)Nc4ccc(C(C)=O)cc4)c(=O)n3n2)cc1`, the “activity, negative = inhibition” value was -19%.
